# Results: PubChem BioAssay
# Unmarked numbers belong to inactive results. Calls of active or inactive are those of the source. No stated cut-off is given here; in the data, active means inhibition above about 33%; inactive means the rest.
# Test: VP16 transactivation reporter inhibitors, counter-screen for LRH-1 inverse agonist project, cell-based, luminescence, high throughput (AID 651615)
# Conditions: Gal4-VP16 luciferase reporter cells, at 3.6 µM, hits give high values
row,Structure (SMILES),inhibition
1,COc1ccc(CCNC(=O)CSc2nnc(CNc3ccc(Cl)cc3)o2)cc1OC,-2.14%
2,Cc1cccc(CSC(Nc2ccc(F)cc2)=C(C#N)C#N)c1,17.7%
3,COc1ccc(CCNC(=O)COC(=O)C2CC2C)cc1 (stereo not given),2.63%
4,COc1ccc(CCNC(=O)COC(=O)c2cccn2C)cc1,-13.7%
5,Cc1ccc(CC(=O)Nc2ccncc2)cc1,40.5% (active)
6,Cc1cc(NC(=O)c2ccc([N+](=O)[O-])o2)ccc1NC(=O)c1ccco1,-13.8%
7,Cc1ccc(OCCC(=O)OCC(=O)Nc2ccc(N3CCOCC3)cc2)cc1,-7.59%
8,Cc1ccccc1C(=O)NC1CCN(CC(=O)Nc2ccc(Br)cc2)CC1,15.4%
9,COc1ccc(N2C(=O)C(Cl)=C(N3CCOCC3)C2=O)cc1,7.03%
10,O=C1/C(=C/c2ccccc2)CN(C(=O)CCN2CCOCC2)C/C1=C\c1ccccc1,55.2% (active)
11,Oc1c(Cl)cc(CN2CCOCC2)c2cccnc12,-5.55%
12,CCC(=O)Nc1ccc(NC(=O)CSc2nc3c(c(=O)n(C)c(=O)n3C)n2CC)cc1,-17.8%
13,CCNc1cc(N2CCCC2)ccc1[N+](=O)[O-],-8.79%
14,CC(=O)Nc1cc(-c2ccc(S(C)(=O)=O)cc2)cn2c(-c3ccc(F)cc3)cnc12,-7.42%
15,O=C(c1ccco1)N1CCCC(N2CCN(c3cccc(C(F)(F)F)c3)CC2)C1 (stereo not given),11.1%
16,Cc1cc(C(=O)N/N=C/c2ccc([N+](=O)[O-])o2)c(C)o1,3.18%
17,CCOC(=O)c1c2c(n(Cc3ccccc3)c1C)C(=O)C(=O)c1ccccc1-2,54.6% (active)
18,O=C(Nc1ccccn1)c1ccc([N+](=O)[O-])o1,-16.1%
19,O=C(Nc1ccc(F)cc1)C(c1cc2ccccc2o1)N1CCN(c2cccc(C(F)(F)F)n2)CC1 (stereo not given),16.1%
20,CC1(C)CC(=O)C=C(c2ccc3ncccc3c2)C1,14.3%

row,Structure (SMILES),inhibition
1,NC(=S)N/N=C/c1ccc(-n2nncc2-c2ccc(Cl)cc2)cc1,6.68%
2,O=C(Cn1cnc2c(nnn2-c2ccccc2)c1=O)NCCc1ccccc1,-7.88%
3,COc1ccc(C2=CC(=O)CC(C)(C)C2)cc1OC,11.7%
4,Cc1cc(C(=O)NC2CCCc3c2cnn3-c2cccc(C)c2C)n(C)n1 (stereo not given),59.1% (active)
5,O=C(c1ccccc1)c1cc(-c2ccccn2)c(N2CCOCC2)s1,0.02%
6,Cn1c2c(c(=O)n(C)c1=O)C(C(F)(F)F)(C(F)(F)F)N=C(CCC1CCCCC1)N2,41.1% (active)
7,CCOc1ccc(NC(=O)COC(=O)c2ccc3c(c2)OCCO3)cc1,-12.9%
8,COc1cc(NC(=O)Cn2ccsc2=N)c(C)cc1[N+](=O)[O-],-0.82%
9,COc1cccc(COC(=O)C2CC(=O)N(Cc3ccco3)C2)c1OC (stereo not given),-7.19%
10,CCOc1ccc(Cc2nnc(SCC(=O)Nc3ccc(C(C)=O)cc3)[nH]c2=O)cc1,-7.62%
11,O=C(N/N=C/c1cc2c3c(c1O)CCCN3CCC2)c1ccccc1O,70.4% (active)
12,CCCN1Cc2cccc(C(=O)NC(C)c3cccs3)c2C1=O (stereo not given),0.87%
13,Cn1nnnc1Sc1ncnc2scc(-c3ccc(-c4ccccc4)cc3)c12,-20.2%
14,C=CCOc1ccccc1CN(C(=O)CCl)c1ccc2c(c1)OCO2,-54.5%
15,CCc1cc(=O)oc2cc3occ(-c4ccc(OC)c(F)c4)c3cc12,23.1%
16,N#CCSc1ccccc1NC(=O)CN1C(=O)C2CC=CCC2C1=O (stereo not given),-7.26%
17,C#CCN(C[C@@H]1[C@@H](OC(=O)NCC2CCCCC2)[C@@H](OC(=O)NCC2CCCCC2)Cn2c(=O)ccc(=O)n21)S(=O)(=O)c1ccc(C)cc1,70.8% (active)
18,O=C(CSc1nc2ccc(F)cc2c(=O)n1-c1ccccc1)Nc1ccc2c(c1)CCC2,-3.99%
19,O=[N+]([O-])c1ccc(Sc2nnnn2-c2ccccc2)c(Cl)c1,-13%
20,Cc1cc2nc(C3CCCCC3)c(Cc3ccsc3)n2c(C)c1Br,22.4%
